From PubChem BioAssay
Activity calls are given as the source filed them. Unless noted, how the calls were made is not given here.

Tests used:
[1] = tested on: Wnt5a (protein binding on small-molecule microarray); assay: Wnt5a binders on small-molecule microarray, primary screen, biophysical, 635/667 nm fluorescence (AID 1142); conditions: 635 nm fluorescence, higher = more signal;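 further: fluorescence read at 667 nm with signal to noise per printed feature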
[2] = cell viability in Huh7 cells, primary screen, cytotoxicity control for HCV replication inhibitor project, CellTiter-Glo luminescence, basal, 48 h (AID 1143); conditions: Huh7 HCV replicon, higher = more signal, called active from +8 up or from −8 down;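 further: Huh7 hepatoma cells carrying a hepatitis C replication reporter with no stimulus; test concentration not given here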
[3] = P. aeruginosa biofilm formation inhibitors, primary screen, PAO1 strain, BacTiter-Glo luminescence, LB-PBS (AID 1144); conditions: 12 h, higher = more signal
[4] = CREB reporter modulators without forskolin, primary screen, cell-based, PC12, CRE-LacZ reporter, unstimulated (AID 1145); conditions: no forskolin, luminescence, 4.5 h, higher = more signal, called active from +8 up or from −8 down
[5] = CREB reporter modulators under forskolin, primary screen, cell-based, PC12, CRE-LacZ reporter, forskolin-stimulated (AID 1146); conditions: luminescence, 4.5 h, higher = more signal, called active from +8 up or from −8 down;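 further: PC12 cells with 6xCRE LacZ reporter stimulated by forskolin 10 µM; beta-galactosidase reporter signal reflecting CREB driven transcription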
[6] = target: Streptavidin (Streptomyces avidinii) (UniProt P22629); assay: streptavidin binders on small-molecule microarray, primary screen, artefact control for SMM compound annotation, biophysical, 635/667 nm fluorescence (AID 1147); conditions: streptavidin binding, higher = more signal;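 further: signal reflects streptavidin binding to arrayed compounds as a control protein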
Sequence of Streptavidin (Streptomyces avidinii) (P22629 whole entry, looked up): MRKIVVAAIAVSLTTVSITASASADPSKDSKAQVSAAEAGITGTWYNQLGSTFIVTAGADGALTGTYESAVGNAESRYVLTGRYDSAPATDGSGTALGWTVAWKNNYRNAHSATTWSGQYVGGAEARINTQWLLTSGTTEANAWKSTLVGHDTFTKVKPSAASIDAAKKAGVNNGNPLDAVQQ

[7] = small-molecule binders of probe aInhba, primary screen, biochemical, small-molecule microarray, 635/667 nm fluorescence (AID 1148); conditions: higher = more signal;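 further: score merges 667nm spot fluorescence with signal-to-noise for antibody binding to printed compounds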
Torsin-1A (Homo sapiens) [8] = target: Torsin-1A (Homo sapiens) (UniProt O14656); assay: torsin A binders from cell lysate, primary screen, small-molecule microarray, wild-type, 635/667 nm (AID 1149); conditions: COS7 hTOR1A-WT lysate, 635 nm fluorescence, higher = more signal
Sequence of Torsin-1A (Homo sapiens) (O14656 whole entry, looked up): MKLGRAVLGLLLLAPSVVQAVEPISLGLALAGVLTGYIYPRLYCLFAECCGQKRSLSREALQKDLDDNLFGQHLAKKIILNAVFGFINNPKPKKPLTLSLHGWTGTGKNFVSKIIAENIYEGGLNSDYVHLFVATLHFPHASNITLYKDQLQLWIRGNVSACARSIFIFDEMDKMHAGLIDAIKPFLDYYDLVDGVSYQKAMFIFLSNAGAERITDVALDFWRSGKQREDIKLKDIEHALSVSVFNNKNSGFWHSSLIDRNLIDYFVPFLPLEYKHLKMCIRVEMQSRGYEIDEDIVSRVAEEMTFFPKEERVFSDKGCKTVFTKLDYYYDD

Torsin-1A (Homo sapiens) [9] = target: Torsin-1A (Homo sapiens) (UniProt O14656); assay: small-molecule binders of mutant TOR1A in lysate, primary screen, cell lysate, small-molecule microarray, COS7 lysate, 635/667 nm fluorescence (AID 1150); conditions: COS7 hTOR1A mutant lysate, 635 nm fluorescence, higher = more signal;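 further: score pools 667 nm emission and signal to noise measuring lysate protein binding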
[10] = tested on: Sonic hedgehog protein (Shh); assay: small-molecule binders of Shh protein, primary screen, biochemical, small-molecule microarray, 635/667 nm fluorescence (AID 1151); conditions: small-molecule microarray binding, 635 nm fluorescence; higher = more signal;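 further: Shh protein binding to compounds spotted on small-molecule microarray slides; score combines spot fluorescence intensity with signal-to-noise across triplicate slides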
[11] = E. coli DRC41 culture turbidity changes, primary screen, E. coli filamentation inducer project, strain DRC41, OD650, 48 h (AID 1152);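 further: E. coli MC1000 strain DRC41 lacking acrAB efflux pump and sulA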; conditions: E. coli DRC41 (acrAB sulA), higher = more signal, called active from +8 up or from −8 down
[12] = small-molecule binders of probe aLefty1, primary screen, biochemical, small-molecule microarray, 635/667 nm fluorescence (AID 1153); conditions: higher = more signal;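 further: score merges spot fluorescence with signal-to-noise ratio from the scanned slide images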
[13] = PSAC antagonists in infected red cells, primary screen, cell-based, P. falciparum Indochina, OD700, 1 h (AID 1154); conditions: P. falciparum Indochina infected RBC osmotic lysis, higher = more signal, called active from +8 up or from −8 down
[14] = PSAC antagonists in infected red cells, primary screen, cell-based, P. falciparum Indochina, OD700, 2 h (AID 1155);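 further: lysis reports solute entry through the parasite surface anion channel PSAC; channel blockers reduce lysis of infected cells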; conditions: P. falciparum Indochina infected erythrocytes, osmotic lysis OD700; higher = more signal, called active from +8 up or from −8 down
[15] = osmotic lysis modulators in infected erythrocytes, primary screen, PSAC antagonist project, cell-based, P. falciparum Indochina, OD700, 3 h (AID 1156); conditions: higher = more signal, called active from +8 up or from −8 down
[16] = PSAC antagonists in infected red cells, primary screen, cell-based, P. falciparum Indochina, OD700, 18 h (AID 1157); conditions: P. falciparum Indochina infected erythrocytes, osmotic lysis OD700, 18 h; higher = more signal, called active from +8 up or from −8 down
[17] = modulators of S6 phosphorylation in cells, primary screen, cell-based, A549, cytoblot, luminescence, serum-stimulated (AID 1158); conditions: A549 phospho-S6 cytoblot, 5 h, higher = more signal;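 further: serum-stimulated A549 lung adenocarcinoma cells; signal is phosphorylated S6 detected by cytoblot immunostaining with HRP secondary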
[18] = target: NADPH oxidase 2 (Homo sapiens) (UniProt P04839); assay: NOX2-dependent H2O2 signal modulators, primary screen, NOX inhibitor project, cell-based, HEK293-NOX2, PMA-stimulated, Amplex Red fluorescence (AID 1159); conditions: 45 min, higher = more signal, called active from +8 up or from −8 down; further: test concentration not given here
Sequence of NADPH oxidase 2 (Homo sapiens) (P04839 whole entry, looked up): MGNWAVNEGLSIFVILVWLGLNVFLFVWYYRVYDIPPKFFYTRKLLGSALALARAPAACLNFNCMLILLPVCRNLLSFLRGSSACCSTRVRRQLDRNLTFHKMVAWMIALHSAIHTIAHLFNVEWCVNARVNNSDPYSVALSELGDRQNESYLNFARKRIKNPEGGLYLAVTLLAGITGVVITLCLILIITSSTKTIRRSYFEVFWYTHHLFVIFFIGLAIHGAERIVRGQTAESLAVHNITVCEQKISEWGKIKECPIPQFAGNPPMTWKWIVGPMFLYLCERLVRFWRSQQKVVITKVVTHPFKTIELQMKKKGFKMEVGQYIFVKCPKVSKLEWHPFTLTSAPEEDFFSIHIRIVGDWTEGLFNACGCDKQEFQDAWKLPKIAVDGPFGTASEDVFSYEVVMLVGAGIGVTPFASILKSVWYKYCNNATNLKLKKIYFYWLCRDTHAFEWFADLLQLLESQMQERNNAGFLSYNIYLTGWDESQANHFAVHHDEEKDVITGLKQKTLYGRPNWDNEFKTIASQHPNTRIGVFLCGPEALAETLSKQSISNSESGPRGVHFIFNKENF

[19] = target: NADPH oxidase 4 (Homo sapiens) (UniProt Q9NPH5); assay: NOX4-dependent H2O2 signal modulators, primary screen, NOX inhibitor project, cell-based, HEK293-NOX4, tetracycline-induced, Amplex Red fluorescence (AID 1160); conditions: 45 min, higher = more signal, called active from +8 up or from −8 down
Sequence of NADPH oxidase 4 (Homo sapiens) (Q9NPH5 whole entry, looked up): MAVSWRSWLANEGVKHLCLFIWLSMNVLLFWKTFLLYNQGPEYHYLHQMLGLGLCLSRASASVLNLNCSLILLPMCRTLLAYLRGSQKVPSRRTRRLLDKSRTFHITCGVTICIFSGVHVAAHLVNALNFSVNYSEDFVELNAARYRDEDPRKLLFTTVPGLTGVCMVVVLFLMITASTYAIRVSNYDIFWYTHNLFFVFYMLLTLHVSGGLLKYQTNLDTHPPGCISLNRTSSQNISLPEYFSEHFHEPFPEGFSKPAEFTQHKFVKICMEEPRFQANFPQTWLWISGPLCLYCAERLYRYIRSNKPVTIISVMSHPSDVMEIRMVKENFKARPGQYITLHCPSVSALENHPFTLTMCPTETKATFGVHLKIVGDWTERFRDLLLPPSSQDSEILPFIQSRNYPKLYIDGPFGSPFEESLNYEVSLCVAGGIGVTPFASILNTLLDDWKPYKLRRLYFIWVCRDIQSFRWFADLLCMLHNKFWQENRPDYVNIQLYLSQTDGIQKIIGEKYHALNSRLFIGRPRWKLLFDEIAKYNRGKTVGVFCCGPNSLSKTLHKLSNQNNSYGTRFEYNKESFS

[20] = target: NADPH oxidase 5 (Homo sapiens) (UniProt Q96PH1); assay: NOX5-dependent H2O2 signal modulators, primary screen, NOX inhibitor project, cell-based, HEK293-NOX5, Amplex Red fluorescence (AID 1161); conditions: HEK293-NOX5, ionomycin, 45 min, higher = more signal
Sequence of NADPH oxidase 5 (Homo sapiens) (Q96PH1 whole entry, looked up): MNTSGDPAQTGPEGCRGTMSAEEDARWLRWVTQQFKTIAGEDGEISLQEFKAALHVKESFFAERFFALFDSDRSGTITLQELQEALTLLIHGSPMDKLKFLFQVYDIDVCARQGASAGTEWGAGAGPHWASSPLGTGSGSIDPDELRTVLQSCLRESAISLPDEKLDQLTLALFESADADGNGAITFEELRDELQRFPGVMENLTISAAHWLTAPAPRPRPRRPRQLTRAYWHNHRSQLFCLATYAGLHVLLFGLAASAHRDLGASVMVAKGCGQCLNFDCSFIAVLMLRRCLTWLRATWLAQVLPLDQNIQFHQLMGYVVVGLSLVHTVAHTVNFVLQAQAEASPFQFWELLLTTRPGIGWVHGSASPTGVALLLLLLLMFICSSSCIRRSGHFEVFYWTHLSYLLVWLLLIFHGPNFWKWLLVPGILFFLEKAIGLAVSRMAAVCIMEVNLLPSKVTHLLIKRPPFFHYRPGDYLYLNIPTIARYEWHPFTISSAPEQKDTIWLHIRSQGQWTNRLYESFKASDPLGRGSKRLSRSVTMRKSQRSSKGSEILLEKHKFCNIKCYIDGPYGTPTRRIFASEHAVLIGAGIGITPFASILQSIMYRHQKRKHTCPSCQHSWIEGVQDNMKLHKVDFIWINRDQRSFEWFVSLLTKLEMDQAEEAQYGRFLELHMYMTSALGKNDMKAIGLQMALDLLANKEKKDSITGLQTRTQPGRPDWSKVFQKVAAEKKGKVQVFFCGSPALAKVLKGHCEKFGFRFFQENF

Row | Structure (SMILES) | composite z-score [1] | z-score [2] | z-score [3] | z-score [4] | z-score [5] | composite z-score [6] | composite z-score [7] | composite z-score (Torsin-1A (Homo sapiens) [8]) | composite z-score (Torsin-1A (Homo sapiens) [9]) | composite z-score [10] | z-score [11] | composite z-score [12] | z-score [13] | z-score [14] | z-score [15] | z-score [16] | z-score [17] | z-score [18] | z-score [19] | z-score [20]
1 | N#Cc1ccc(NN2C(C(O)c3ccccc3)C=CC3C(=O)N(c4ccccc4)C(=O)C32)cc1 (stereo not given) | 0.213 | 0.574 (inactive) | -0.121 (inactive) | -1.11 (inactive) | 1.06 (inactive) | 0.475 | 0.11 | 0.408 | -0.0163 | -0.67 | -1.28 (inactive) | 0.0077 | 9.06 (active) | 0.611 (inactive) | 1.65 (inactive) | 0.58 (inactive) | -0.823 | -2.08 (inactive) | -5.5 (inactive) | -3.44
2 | CN1C(=O)C2C=CC(C(O)C3CCCCC3)N(N(c3ccccc3)c3ccccc3)C2C1=O (stereo not given) | 0.0957 | 0.673 (inactive) | 0.0683 (inactive) | -0.333 (inactive) | 0.355 (inactive) | -0.0316 | 0.596 | -0.08 | 0.0415 | -0.298 | -1.11 (inactive) | 0.344 | 0.801 (inactive) | 1.09 (inactive) | 0.332 (inactive) | 0.926 (inactive) | -1.47 | -0.557 (inactive) | -0.635 (inactive) | -0.0135
3 | CCCCC(=C=CC[C@H](O)c1ccccc1OCCO)C[C@H](O)c1ccccn1 | -0.135 | -0.392 (inactive) | -0.0512 (inactive) | 6.34 (inactive) | -0.872 (inactive) | 0.597 | -0.0762 | 0.718 | 1.01 | 1.4 | 1.47 (inactive) | -0.0536 | 4.7 (inactive) | 1.16 (inactive) | 2.3 (inactive) | 0.576 (inactive) | 0.822 | -0.778 (inactive) | -0.193 (inactive) | -1.37
4 | C=C(CCCC)/C(=C/C[C@@H](OC(=O)c1ccncc1)c1ccccc1OCCO)c1cc(C(=O)OC)ccc1OC | 0.106 | -2.02 (inactive) | 0.0648 (inactive) | 15.6 (active) | 0.383 (inactive) | -0.36 | -0.0047 | 0.622 | 1.1 | 1.4 | 0.504 (inactive) | 0.282 | 28 (active) | 17.5 (active) | 3.94 (inactive) | 2.07 (inactive) | 0.761 | 1.08 (inactive) | -0.25 (inactive) | -1.62
5 | CCCCC(=C=CC[C@H](O)c1cccc(OCCO)c1)C[C@H](O)COCc1ccccc1 | -0.122 | -1.33 (inactive) | -0.295 (inactive) | 3.54 (inactive) | 1.04 (inactive) | 0.206 | -0.101 | 0.139 | 0.0056 | 0.508 | 0.483 (inactive) | -0.0984 | 15.3 (active) | 2.48 (inactive) | 0.658 (inactive) | 1.02 (inactive) | 0.949 | -2.67 (inactive) | -1.29 (inactive) | -2.41
6 | COCCOC(=O)N1C(=O)[C@@]2(c3cc(C#CCCO)ccc31)[C@H](C(=O)N1CCc3cc(OC)c(OC)cc3C1)[C@H]1C(=O)O[C@H](c3ccccc3)[C@H](c3ccccc3)N1[C@@H]2c1ccc(OCCO)cc1 | 0.667 | -2.99 (inactive) | -1.11 (inactive) | 0.362 (inactive) | -1.27 (inactive) | 0.675 | 0.077 | 0.284 | 0.89 | 2.13 | 1.42 (inactive) | 0.113 | 4.67 (inactive) | 1.02 (inactive) | 0.138 (inactive) | -0.0492 (inactive) | 1.26 | 1.35 (inactive) | 1.07 (inactive) | 1.44
7 | C=CCOC(=O)[C@@H]1[C@H]2C(=O)O[C@H](c3ccccc3)[C@H](c3ccccc3)N2[C@H](c2ccc(OCCOC(=O)[C@@H]3C[C@@H]4C(=O)N[C@@H](CCCCNC(C)=O)C(=O)N4[C@@H]3c3ccc(O)cc3)cc2)[C@@]12C(=O)Nc1ccc(I)cc12 | 0.681 | -0.0705 (inactive) | -0.128 (inactive) | -0.805 (inactive) | -1.32 (inactive) | -0.0068 | 0.591 | 0.928 | 0.27 | 1.81 | 0.158 (inactive) | 0.998 | 0.978 (inactive) | 1.08 (inactive) | 1.45 (inactive) | 0.718 (inactive) | -0.581 | 1.42 (inactive) | 1.35 (inactive) | 0.716
8 | CCOC(=O)C[C@H]1[C@H](OC(=O)Cc2ccc3c(c2)OCO3)[C@@H](NC(=O)c2ccccc2)c2cc(OCCCO)ccc2N1C(=O)c1ccccc1 | -0.0373 | -0.363 (inactive) | -0.669 (inactive) | 0.512 (inactive) | 0.484 (inactive) | 0.243 | -0.128 | 0.0229 | 0.403 | 0.85 | 1.7 (inactive) | -0.103 | 1.05 (inactive) | 0.396 (inactive) | -0.707 (inactive) | -0.281 (inactive) | 0.149 | 0.366 (inactive) | 0.759 (inactive) | 0.322
